Laboratory results reported in PubChem BioAssay (Tox21).
Values joined by “and” are separate entries in the source; they are usually repeats but may differ in a detail not shown here. Equal values may be shown once. Records with an inconclusive call do not appear. Active and inactive are the calls of the source. The call rests on the fitted dose curve.

What was measured:
[1] = target: Acetylcholinesterase (Homo sapiens) (UniProt P22303); experiment: Acetylcholinesterase (AChE) small molecule antagonists: colormetric cell-based qHTS assay (AID 1347395); further: nearly all actives have a fitted effect of over 30% in size; further: potency means the concentration at half of the fitted maximal effect
Chain of Acetylcholinesterase (Homo sapiens) (P22303 whole entry, looked up): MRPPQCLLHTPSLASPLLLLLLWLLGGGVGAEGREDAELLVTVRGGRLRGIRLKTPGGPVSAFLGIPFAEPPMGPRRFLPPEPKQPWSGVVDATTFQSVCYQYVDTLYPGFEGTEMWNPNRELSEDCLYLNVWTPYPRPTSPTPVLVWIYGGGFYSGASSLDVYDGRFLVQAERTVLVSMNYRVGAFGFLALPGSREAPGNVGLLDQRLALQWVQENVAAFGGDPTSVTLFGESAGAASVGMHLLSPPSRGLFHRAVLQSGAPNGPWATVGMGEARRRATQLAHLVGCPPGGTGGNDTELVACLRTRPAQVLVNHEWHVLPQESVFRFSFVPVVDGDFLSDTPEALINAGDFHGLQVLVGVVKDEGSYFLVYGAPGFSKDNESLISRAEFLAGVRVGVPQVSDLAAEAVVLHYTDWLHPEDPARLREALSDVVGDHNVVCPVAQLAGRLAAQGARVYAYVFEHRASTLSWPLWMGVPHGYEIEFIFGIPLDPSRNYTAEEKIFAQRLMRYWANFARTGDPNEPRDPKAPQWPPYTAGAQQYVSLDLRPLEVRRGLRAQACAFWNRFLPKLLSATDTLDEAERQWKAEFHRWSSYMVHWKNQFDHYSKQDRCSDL
How it was run: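 Quantitative HTS in attached SH-SY5Y cells: 30 min compound exposure, then 90 min with acetylthiocholine and DTNB at 37 C; colour from thiocholine reports AChE activity.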

[2] = target: Acetylcholinesterase (Homo sapiens) (UniProt P22303); experiment: Acetylcholinesterase (AChE) small molecule antagonists: enzyme-based qHTS assay (AID 1347397); details: Potency: AChE enzyme activity inhibition; outcome: AChE enzyme activity inhibition; further: nearly all actives have a fitted effect of over 55% in size
How it was run: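 Colorimetric DTNB readout of acetylthiocholine hydrolysis, 10 min at room temperature, after 30 min room-temperature exposure of 50 mU/mL recombinant human enzyme to compound; DMSO vehicle control.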

[3] = target: Acetylcholinesterase (Homo sapiens) (UniProt P22303); experiment: Acetylcholinesterase (AChE) small molecule antagonists: fluorescence cell-based qHTS assay (AID 1347398); details: Potency: AChE activity; outcome: AChE activity; further: nearly all actives have a fitted effect of over 50% in size; further: potency means the concentration at half of the fitted maximal effect
How it was run: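 Cellular AChE activity read as thiocholine from acetylthiocholine hydrolysis, detected by Thiolite Green fluorescence at 490/520 nm after 40 min at room temperature. Compounds were pre-incubated 30 min at 37 C on adherent SH-SY5Y cells.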

[4] = target: Acetylcholinesterase (Homo sapiens) (UniProt P22303); experiment: Acetylcholinesterase (AChE) small molecule antagonists: enzyme-based qHTS assay with human liver microsomes (AID 1347399); details: Potency: qHTS inhibition; outcome: qHTS inhibition; further: nearly all actives have a fitted effect of over 60% in size
How it was run: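 Recombinant human AChE (50 mU/mL in the enzyme mix) and human liver microsomes (0.25 mg/mL final) were preincubated with compound and NADPH (0.25 mg/mL final) for 30 min at 37 C. Acetylthiocholine/DTNB was then added; thiocholine was read colorimetrically after 10 min at room temperature.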

Measured: Potency

CCOC(=O)O[C@H](C)OC(=O)c1ccc2c(c1)cc(C(=O)NC1CCN(C(C)C)CC1)n2Cc1cc(-c2ccc(Cl)s2)on1
active: [3] 41.8 µM
inactive: [1] | [2] | [4]

CO[C@@]1(NC(=O)C(C(=O)O)c2ccc(O)cc2)C(=O)N2C(C(=O)O)=C(CSc3nnnn3C)CO[C@@H]21 (stereo not given in full)
inactive: [1] | [2] | [3] | [4]

NNC(=O)CP(=O)(c1ccccc1)c1ccccc1
inactive: [1] | [2] | [3] | [4]

CCOc1cc(OCC)c(C(=O)CCC(=O)O)cc1OCC
inactive: [1] | [2] | [3] | [4]

NC(=O)c1ccc([N+](=O)[O-])cc1
inactive: [1] | [2] | [3] | [4]

CCC(=O)OCc1ccccc1
inactive: [1] | [2] | [3] | [4]

CC(C)(C)C(=O)C(=O)O
inactive: [1] | [2] | [3] | [4]

CCCCCCCCCCCC(=O)Cl
inactive: [1] | [2] | [3] | [4]

CC(C)(C)Cl
inactive: [1] | [2] | [3] | [4]

O=C1NC(c2ccccc2)(c2ccccc2)C(=O)N1COP(=O)(O)O
inactive: [1] | [2] | [3] | [4]

Cc1cc2nc3c(=O)[nH]c(=O)nc-3n(C[C@H](O)[C@H](O)[C@H](O)CO)c2cc1C
inactive: [2] | [3] | [4]
active: [1] 35.2 µM and 33 µM

C[C@]12CCC(=O)C=C1CC[C@@H]1[C@@H]2C(=O)C[C@@]2(C)[C@H]1CC[C@]2(O)C(=O)CO
inactive: [1] | [2] | [3] | [4]

C1=CCCC1
inactive: [1] | [2] | [3] | [4]

C=CC(C)(O)CC/C=C(/C)CCC=C(C)C (stereo not given)
inactive: [1] | [2] | [3] | [4]

COc1cc(-c2ccc(=O)[nH]n2)ccc1OC(F)F
inactive: [1] | [2] | [3] | [4]

CCN(C=O)CC
inactive: [1] | [2] | [3] | [4]

Nc1ccc(-c2ccc(F)cc2)cc1
inactive: [1] | [2] | [3] | [4]

Cc1cn([C@@H]2O[C@H](CO)[C@@H](O)[C@@H]2F)c(=O)[nH]c1=O
inactive: [1] | [2] | [3] | [4]

CC(C)CCCC(=O)O
inactive: [1] | [2] | [3] | [4]

NS(=O)(=O)c1cc(C(=O)O)cc(N2CCCC2)c1Oc1ccccc1
inactive: [1] | [2] | [3] | [4]

CN(C)CCCOC1(Cc2ccccc2)CCCCCC1
inactive: [1] | [2] | [3] | [4]

Cn1cnc2c(F)c(Nc3ccc(Br)cc3Cl)c(C(=O)NOCCO)cc21
inactive: [1] | [2] | [3] | [4]

COC(=O)CCCCC(=O)O
inactive: [1] | [2] | [3] | [4]

Cc1cc(CCC(=O)OCCOCCOCCOC(=O)CCc2cc(C)c(O)c(C(C)(C)C)c2)cc(C(C)(C)C)c1O
inactive: [1] | [2] | [3] | [4]

Cn1ccnc1
inactive: [1] | [2] | [3] | [4]

COc1ccc(NC(C)=O)cc1
inactive: [1] | [2] | [3] | [4]

FB(F)F
inactive: [1] | [2] | [3] | [4]

CCOc1cc(NC(C)=O)ccc1C(=O)OC
inactive: [1] | [2] | [3] | [4]

CCCCCCCCCC=O
inactive: [1] | [2] | [3] | [4]

COc1ccc(C#N)cc1
inactive: [1] | [2] | [3] | [4]

CCCCC(O)/C=C(C)/C=C/C=C/C(=O)N1CCCC1=O (stereo not given)
inactive: [1] | [2] | [3] | [4]

CCCCCCCCCCCC(=O)OCC(C)OC(=O)CCCCC(=O)O (stereo not given)
inactive: [1] | [2] | [3] | [4]

CCC(O)OCCCOC (stereo not given)
inactive: [1] | [2] | [3] | [4]

O=c1cc(O)c(Cl)c[nH]1
inactive: [1] | [2] | [3] | [4]

OCCCCCCCCCCCCBr
inactive: [1] | [2] | [3] | [4]

CCC(=O)c1cccc(Cl)c1
inactive: [1] | [2] | [3] | [4]

ClC/C=C\CCl
inactive: [1] | [2] | [3] | [4]

CCC(C)(C)CC
inactive: [1] | [2] | [3] | [4]

C=CCCCCCCCCC=O
inactive: [1] | [2] | [3] | [4]

O=C(O)c1ccc([N+](=O)[O-])cc1
inactive: [1] | [2] | [3] | [4]

CC(C)COC(=O)CCCCC(=O)OCC(C)C
inactive: [1] | [2] | [3] | [4]

COc1ccc(C(Cl)=C(c2ccc(OC)cc2)c2ccc(OC)cc2)cc1
inactive: [1] | [2] | [3] | [4]

CCO/C=C1\N=C(c2ccccc2)OC1=O
inactive: [1] | [2] | [3] | [4]

C1COCO1
inactive: [1] | [2] | [3] | [4]

COC(CC(C)CCCC(C)(C)O)OC (stereo not given)
inactive: [1] | [2] | [3] | [4]

CC=C(Cl)Cl
inactive: [1] | [2] | [3] | [4]

CC(C)=CCC/C(C)=C/C(=O)O
inactive: [1] | [2] | [3] | [4]

COCC(=O)Nc1c(I)c(C(=O)NCC(O)CO)c(I)c(C(=O)N(C)CC(O)CO)c1I (stereo not given)
inactive: [1] | [2] | [3] | [4]

CCOC(=O)C(=O)CCCCCCl
inactive: [1] | [2] | [3] | [4]

O=c1[nH][nH]c2ccccc12
inactive: [1] | [2] | [3] | [4]

COc1cc(C(=S)N2CCOCC2)ccc1O
inactive: [1] | [2] | [3] | [4]

Cc1c(F)c(N2CCNC(C)C2)cc2c1c(=O)c(C(=O)O)cn2C1CC1 (stereo not given)
inactive: [1] | [2] | [3] | [4]

CCN(CC)CCNC(=O)c1cc(S(C)(=O)=O)ccc1OC
inactive: [1] | [2] | [3] | [4]

CCOC(=O)CC(=O)c1ccccc1
inactive: [1] | [2] | [3] | [4]

CC1=CCC(O)(C(C)C)CC1 (stereo not given)
inactive: [1] | [2] | [3] | [4]

O=S(=O)(O)CCCN1CCOCC1
inactive: [1] | [2] | [3] | [4]

CCN1CCCC(OC(=O)C(c2ccccc2)c2ccccc2)C1 (stereo not given)
inactive: [1] | [2] | [3] | [4]

CC(C)(C)C(O)/C=C/c1ccc2c(c1)OCO2 (stereo not given)
inactive: [1] | [2] | [3] | [4]

COC(=O)/C=C\C(=O)OC
inactive: [1] | [2] | [3] | [4]

C[Si]1(C)O[Si](C)(C)O[Si](C)(C)O[Si](C)(C)O[Si](C)(C)O1
inactive: [1] | [2] | [3] | [4]
